The target in assay [1] is Protein kinase C gamma type (Homo sapiens) (UniProt P05129). As to conditions: at 1 µM.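 Note: each value is an averaged percent inhibition of the enzyme.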
Assay [2] concerns the target T1, Protein kinase C iota type (Homo sapiens) (UniProt P41743).
T1 sequence (whole entry): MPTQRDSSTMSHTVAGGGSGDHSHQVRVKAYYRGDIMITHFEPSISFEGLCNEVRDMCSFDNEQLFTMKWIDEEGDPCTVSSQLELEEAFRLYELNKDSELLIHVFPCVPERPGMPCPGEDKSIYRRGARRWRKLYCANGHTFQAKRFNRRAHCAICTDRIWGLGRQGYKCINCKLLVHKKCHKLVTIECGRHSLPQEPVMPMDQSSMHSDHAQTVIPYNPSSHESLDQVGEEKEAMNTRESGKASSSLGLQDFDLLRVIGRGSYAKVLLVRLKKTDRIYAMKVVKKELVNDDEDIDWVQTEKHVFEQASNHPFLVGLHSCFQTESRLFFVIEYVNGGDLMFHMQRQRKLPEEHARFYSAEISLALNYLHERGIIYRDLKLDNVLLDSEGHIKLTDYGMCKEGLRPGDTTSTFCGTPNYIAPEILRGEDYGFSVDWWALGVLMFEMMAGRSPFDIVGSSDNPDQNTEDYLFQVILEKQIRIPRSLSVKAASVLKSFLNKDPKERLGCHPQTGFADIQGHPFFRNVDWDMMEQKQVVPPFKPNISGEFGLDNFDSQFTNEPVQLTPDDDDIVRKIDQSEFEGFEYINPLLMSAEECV
As to conditions: at 0.1 µM.

In assay [3] the target is T1, Protein kinase C iota type (Homo sapiens). To be noted: at 1 µM.
Assay [4] deals with Protein kinase C theta type (Homo sapiens) (UniProt Q04759). To be noted: at 0.1 µM.
Assay [5] has the same target. To be noted: at 1 µM.
Assay [6] has as its target Protein kinase C beta type (Homo sapiens) (UniProt P05771). As to conditions: at 0.1 µM.
Assay [7] shares this target. As to conditions: at 1 µM.
Assay [8] concerns the target T2, Serine/threonine-protein kinase D1 (Homo sapiens) (UniProt Q15139).
T2 sequence (whole entry): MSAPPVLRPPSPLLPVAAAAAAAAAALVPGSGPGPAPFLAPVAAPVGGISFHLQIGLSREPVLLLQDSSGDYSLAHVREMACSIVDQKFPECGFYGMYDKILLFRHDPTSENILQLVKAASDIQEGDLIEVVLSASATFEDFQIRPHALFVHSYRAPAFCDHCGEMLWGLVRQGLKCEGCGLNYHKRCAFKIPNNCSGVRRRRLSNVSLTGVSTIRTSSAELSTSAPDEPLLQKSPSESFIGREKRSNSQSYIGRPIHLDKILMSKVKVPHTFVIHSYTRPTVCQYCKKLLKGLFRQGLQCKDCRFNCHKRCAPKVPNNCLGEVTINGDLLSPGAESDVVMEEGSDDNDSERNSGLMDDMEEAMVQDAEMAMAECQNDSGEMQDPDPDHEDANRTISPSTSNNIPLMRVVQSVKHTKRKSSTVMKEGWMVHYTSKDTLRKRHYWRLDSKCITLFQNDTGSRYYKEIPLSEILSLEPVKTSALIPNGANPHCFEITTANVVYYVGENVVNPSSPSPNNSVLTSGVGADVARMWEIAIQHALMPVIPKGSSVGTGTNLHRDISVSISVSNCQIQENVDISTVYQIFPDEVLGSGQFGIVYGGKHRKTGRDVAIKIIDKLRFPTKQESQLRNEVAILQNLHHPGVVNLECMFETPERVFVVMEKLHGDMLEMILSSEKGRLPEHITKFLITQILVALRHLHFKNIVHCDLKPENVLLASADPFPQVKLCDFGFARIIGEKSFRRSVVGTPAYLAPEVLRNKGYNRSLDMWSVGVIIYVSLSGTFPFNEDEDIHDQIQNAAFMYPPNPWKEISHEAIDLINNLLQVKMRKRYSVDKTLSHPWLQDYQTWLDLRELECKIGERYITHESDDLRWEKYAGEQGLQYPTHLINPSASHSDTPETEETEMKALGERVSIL
To be noted: at 0.1 µM.

Assay [9] has as its target T2, Serine/threonine-protein kinase D1 (Homo sapiens). To be noted: at 1 µM.
The target of assay [10] is T3, Serine/threonine-protein kinase D2 (Homo sapiens) (UniProt Q9BZL6).
T3 sequence (whole entry): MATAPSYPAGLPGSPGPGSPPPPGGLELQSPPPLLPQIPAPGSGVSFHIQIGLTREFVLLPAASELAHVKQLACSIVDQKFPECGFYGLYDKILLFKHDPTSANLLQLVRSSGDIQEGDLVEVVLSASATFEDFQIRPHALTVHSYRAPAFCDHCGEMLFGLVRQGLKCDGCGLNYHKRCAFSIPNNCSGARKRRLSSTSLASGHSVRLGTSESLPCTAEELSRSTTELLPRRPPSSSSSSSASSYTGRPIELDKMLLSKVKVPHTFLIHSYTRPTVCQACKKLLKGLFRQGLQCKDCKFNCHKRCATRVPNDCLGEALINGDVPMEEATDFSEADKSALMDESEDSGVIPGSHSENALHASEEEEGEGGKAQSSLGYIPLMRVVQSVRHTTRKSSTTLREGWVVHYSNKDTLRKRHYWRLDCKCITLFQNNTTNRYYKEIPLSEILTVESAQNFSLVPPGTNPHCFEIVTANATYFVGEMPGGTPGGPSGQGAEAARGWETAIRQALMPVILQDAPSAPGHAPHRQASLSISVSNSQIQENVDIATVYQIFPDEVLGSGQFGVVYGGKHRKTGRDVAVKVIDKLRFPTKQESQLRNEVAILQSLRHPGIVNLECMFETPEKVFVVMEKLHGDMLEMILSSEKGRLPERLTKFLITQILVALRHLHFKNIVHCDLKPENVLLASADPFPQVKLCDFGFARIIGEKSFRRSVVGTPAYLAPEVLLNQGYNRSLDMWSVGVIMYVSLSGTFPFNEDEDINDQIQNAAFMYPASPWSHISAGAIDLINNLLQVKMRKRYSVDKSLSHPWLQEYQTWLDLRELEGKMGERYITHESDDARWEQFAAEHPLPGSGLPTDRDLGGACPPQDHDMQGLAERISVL
As to conditions: at 0.1 µM.

Assay [11] addresses T3, Serine/threonine-protein kinase D2 (Homo sapiens). To be noted: at 1 µM.
The target of assay [12] is T4, Serine/threonine-protein kinase D3 (Homo sapiens) (UniProt O94806).
T4 sequence (whole entry): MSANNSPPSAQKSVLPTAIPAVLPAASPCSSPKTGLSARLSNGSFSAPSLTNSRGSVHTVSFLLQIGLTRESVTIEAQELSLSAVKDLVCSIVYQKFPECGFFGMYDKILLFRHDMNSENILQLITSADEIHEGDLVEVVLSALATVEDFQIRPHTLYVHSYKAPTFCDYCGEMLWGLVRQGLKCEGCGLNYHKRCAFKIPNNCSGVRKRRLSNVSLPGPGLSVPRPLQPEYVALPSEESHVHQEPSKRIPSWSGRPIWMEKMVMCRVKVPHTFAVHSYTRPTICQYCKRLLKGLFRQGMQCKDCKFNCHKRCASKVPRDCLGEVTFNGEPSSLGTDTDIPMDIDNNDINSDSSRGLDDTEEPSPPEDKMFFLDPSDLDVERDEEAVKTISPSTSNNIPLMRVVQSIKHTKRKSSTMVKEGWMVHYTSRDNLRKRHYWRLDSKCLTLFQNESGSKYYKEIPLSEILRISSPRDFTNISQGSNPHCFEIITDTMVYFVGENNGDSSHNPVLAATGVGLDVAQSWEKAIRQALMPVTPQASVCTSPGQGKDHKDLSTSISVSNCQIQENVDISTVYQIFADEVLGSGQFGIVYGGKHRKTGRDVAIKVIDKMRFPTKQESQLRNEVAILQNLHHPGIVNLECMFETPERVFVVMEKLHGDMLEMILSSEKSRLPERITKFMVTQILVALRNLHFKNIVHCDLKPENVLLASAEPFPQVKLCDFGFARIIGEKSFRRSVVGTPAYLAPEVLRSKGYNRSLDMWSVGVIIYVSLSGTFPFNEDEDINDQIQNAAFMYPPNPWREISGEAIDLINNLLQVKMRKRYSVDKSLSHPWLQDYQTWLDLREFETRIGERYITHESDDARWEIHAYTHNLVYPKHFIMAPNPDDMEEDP
To be noted: at 0.1 µM.

Assay [13] addresses T4, Serine/threonine-protein kinase D3 (Homo sapiens). As to conditions: at 1 µM.
In assay [14] the target is T5, cGMP-dependent protein kinase 1 (Homo sapiens) (UniProt Q13976).
T5 sequence (whole entry): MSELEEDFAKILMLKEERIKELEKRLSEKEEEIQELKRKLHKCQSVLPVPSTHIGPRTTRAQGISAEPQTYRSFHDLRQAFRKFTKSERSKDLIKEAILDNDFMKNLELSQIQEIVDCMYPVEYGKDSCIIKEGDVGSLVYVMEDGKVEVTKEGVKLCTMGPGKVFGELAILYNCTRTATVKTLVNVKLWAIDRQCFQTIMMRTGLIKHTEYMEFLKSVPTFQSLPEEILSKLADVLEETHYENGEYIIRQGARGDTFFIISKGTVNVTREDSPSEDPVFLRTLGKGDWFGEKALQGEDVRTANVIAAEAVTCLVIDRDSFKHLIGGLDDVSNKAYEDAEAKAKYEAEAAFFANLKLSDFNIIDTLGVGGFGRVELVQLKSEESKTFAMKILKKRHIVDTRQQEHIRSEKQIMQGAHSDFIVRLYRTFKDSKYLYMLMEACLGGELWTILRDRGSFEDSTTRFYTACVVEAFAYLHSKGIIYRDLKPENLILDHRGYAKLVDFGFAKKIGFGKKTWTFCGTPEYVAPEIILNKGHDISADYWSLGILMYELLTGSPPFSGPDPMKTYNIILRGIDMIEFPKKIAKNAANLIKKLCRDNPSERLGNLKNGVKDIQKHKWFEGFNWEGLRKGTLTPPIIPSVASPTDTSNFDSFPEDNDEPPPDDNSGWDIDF
To be noted: at 0.1 µM.

Assay [15] has as its target T5, cGMP-dependent protein kinase 1 (Homo sapiens). As to conditions: at 1 µM.
Assay [16] has as its target T6, cGMP-dependent protein kinase 2 (Homo sapiens) (UniProt Q13237).
T6 sequence (whole entry): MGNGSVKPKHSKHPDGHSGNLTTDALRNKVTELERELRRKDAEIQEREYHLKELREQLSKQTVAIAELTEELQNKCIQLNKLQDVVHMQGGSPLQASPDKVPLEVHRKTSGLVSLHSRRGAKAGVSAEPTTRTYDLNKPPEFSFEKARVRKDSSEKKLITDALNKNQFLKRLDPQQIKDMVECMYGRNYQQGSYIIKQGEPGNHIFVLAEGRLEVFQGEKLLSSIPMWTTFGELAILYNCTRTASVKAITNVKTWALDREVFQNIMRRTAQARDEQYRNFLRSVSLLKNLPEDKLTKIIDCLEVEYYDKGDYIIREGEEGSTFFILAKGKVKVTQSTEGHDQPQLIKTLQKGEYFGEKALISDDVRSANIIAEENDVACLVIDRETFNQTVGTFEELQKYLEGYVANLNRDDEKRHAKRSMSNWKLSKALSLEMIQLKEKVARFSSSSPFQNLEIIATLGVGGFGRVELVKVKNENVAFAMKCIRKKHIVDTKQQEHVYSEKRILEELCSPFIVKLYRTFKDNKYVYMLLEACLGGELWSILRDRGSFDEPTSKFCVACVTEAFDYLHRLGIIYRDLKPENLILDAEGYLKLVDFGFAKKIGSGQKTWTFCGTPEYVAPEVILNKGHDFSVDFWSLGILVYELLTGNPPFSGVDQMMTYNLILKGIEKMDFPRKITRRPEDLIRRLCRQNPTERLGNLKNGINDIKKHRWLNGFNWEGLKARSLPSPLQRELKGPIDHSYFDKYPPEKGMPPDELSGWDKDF
To be noted: at 0.1 µM.

The target of assay [17] is T6, cGMP-dependent protein kinase 2 (Homo sapiens). As to conditions: at 1 µM.
Assay [18] addresses T7, cAMP-dependent protein kinase catalytic subunit PRKX (Homo sapiens) (UniProt P51817).
T7 sequence (whole entry): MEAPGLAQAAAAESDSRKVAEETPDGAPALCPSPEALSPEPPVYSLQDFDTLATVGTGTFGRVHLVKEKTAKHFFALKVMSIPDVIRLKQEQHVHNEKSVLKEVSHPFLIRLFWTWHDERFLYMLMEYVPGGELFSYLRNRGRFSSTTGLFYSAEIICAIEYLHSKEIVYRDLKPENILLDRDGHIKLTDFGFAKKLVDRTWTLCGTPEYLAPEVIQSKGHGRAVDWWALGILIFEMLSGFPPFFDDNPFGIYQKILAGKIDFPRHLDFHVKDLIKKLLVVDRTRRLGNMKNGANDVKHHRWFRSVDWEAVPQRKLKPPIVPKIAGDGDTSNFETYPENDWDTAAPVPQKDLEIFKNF
As to conditions: at 0.1 µM.

The target in assay [19] is T7, cAMP-dependent protein kinase catalytic subunit PRKX (Homo sapiens). As to conditions: at 1 µM.
The target of assay [20] is Rho-associated protein kinase 1 (Homo sapiens) (UniProt Q13464). To be noted: at 0.1 µM.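 Note: values are mean percent inhibition of ROCK1.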

SMILES strings stand for the structures.

The inhibition is the change of the read-out against control, counted positive when it falls.

Chain of Protein kinase C beta type (Homo sapiens) (P05771 2-671 limits assumed): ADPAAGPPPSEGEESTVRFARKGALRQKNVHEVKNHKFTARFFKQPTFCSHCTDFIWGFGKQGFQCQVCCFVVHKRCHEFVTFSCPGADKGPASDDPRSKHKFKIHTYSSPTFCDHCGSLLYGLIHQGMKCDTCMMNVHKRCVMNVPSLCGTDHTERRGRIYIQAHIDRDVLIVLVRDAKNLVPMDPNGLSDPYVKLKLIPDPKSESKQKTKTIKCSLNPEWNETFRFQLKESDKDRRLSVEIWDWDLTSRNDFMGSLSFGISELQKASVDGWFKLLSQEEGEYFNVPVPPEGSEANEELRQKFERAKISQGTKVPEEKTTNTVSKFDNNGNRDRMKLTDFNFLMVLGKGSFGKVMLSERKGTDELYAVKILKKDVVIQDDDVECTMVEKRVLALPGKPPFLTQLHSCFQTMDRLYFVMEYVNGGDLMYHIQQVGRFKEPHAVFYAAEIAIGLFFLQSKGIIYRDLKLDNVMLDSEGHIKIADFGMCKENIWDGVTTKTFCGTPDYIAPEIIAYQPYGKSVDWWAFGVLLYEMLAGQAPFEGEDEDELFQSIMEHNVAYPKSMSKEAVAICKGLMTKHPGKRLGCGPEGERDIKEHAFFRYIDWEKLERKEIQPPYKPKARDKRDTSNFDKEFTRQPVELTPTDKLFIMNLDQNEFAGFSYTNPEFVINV
Chain of Protein kinase C theta type (Homo sapiens) (Q04759 whole entry, looked up): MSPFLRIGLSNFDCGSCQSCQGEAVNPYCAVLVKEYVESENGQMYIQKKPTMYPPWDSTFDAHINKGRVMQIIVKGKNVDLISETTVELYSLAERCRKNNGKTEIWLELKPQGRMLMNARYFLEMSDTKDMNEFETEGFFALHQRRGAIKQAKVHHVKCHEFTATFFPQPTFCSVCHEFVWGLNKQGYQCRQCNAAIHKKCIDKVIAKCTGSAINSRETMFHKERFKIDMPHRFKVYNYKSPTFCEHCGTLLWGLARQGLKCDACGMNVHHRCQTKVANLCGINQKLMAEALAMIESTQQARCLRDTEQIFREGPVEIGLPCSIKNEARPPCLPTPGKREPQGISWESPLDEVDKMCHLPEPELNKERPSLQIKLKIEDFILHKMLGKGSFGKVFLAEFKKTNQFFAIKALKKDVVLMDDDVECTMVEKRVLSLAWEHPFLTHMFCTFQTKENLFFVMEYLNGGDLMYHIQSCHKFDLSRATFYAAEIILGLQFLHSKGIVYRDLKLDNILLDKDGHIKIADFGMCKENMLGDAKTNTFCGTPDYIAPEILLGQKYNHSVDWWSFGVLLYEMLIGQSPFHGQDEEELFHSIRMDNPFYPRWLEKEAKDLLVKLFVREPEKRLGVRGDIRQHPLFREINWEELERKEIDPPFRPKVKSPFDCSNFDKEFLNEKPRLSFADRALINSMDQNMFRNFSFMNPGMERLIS
Chain of Rho-associated protein kinase 1 (Homo sapiens) (Q13464 2-1354 limits assumed): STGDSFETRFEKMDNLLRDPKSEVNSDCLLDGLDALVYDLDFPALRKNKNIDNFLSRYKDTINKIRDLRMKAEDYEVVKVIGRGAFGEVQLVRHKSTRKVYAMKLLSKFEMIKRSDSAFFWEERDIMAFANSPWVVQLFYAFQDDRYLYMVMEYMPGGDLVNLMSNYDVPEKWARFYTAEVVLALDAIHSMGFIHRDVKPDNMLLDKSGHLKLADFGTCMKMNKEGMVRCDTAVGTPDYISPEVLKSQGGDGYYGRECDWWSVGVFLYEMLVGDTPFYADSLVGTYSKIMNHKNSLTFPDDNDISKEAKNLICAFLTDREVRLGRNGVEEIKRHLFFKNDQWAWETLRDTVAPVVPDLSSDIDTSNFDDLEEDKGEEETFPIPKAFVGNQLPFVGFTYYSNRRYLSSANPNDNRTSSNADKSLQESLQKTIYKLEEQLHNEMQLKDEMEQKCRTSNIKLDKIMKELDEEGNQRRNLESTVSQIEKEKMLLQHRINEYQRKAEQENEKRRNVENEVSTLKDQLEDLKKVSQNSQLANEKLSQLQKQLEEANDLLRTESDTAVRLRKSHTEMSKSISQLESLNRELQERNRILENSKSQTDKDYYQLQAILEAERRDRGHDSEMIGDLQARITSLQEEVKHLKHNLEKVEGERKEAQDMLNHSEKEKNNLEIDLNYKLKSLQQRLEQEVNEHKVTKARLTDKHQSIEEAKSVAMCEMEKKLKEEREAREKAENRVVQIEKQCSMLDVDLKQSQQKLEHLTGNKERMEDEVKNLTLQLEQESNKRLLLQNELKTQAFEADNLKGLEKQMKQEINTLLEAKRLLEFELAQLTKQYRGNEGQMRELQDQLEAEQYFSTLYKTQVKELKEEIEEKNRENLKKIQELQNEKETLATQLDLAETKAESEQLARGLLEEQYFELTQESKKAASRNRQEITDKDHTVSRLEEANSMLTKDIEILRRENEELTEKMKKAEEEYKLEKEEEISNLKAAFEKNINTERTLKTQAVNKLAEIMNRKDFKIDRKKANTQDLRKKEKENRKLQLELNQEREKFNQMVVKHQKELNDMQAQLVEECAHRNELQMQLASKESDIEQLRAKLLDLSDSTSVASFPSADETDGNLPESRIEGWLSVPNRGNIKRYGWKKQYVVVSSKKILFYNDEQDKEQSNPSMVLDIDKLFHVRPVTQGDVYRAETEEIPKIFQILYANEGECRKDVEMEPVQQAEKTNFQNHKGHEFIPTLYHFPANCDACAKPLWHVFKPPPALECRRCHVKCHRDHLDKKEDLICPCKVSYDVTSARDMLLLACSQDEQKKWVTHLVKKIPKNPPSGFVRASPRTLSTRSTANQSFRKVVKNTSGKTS

`Fc1cccc(COc2ccc(Nc3ncnc4sc(-c5ccco5)cc34)cc2Cl)c1`: the inhibition in [1] turned out to be 1.6%; in assay [2], 2.45%; in assay [3], 2.35%; in assay [4], 2%; in assay [5], 2.39%; in [6], 1%. Besides, the inhibition in assay [7] was found to be 1.15%; in assay [8], 5.24%; in assay [9], 6.44%; in assay [10], 4.13%; in [11], 2.52%; in [12] it was 5.28%. Further, the inhibition in [13] was 4.41%; in assay [14] it was 2.93%; in assay [15], 1.81%; in [16], 1.59%; in [17], -0.65%; in assay [18], 2.01%. For the same compound, the inhibition in [19] is 2.86%; in assay [20], 2.54%.
Regarding `CC(=O)Nc1cccc(C#Cc2cncnc2Nc2ccc(OCc3cccc(F)c3)c(Cl)c2)c1`, the inhibition is 3.97% in [1]; 0.27% in assay [2]; 2.04% in assay [3]; 0.62% in assay [4]; -0.6% in [5]; 1.6% in assay [6]. The inhibition in assay [7] is 0.79%; in [8] it was 1.8%; in [9], 2.69%; in assay [10], 1.88%; in assay [11], 3.79%; in assay [12], 2.13%. Also, the inhibition in [13] is 2.46%; in assay [14], 3.13%; in assay [15], 3.55%; in assay [16], 2.86%; in assay [17], 1.98%; in [18], 1.66%. Besides, the inhibition was determined as 1.17% in assay [19] and 1.07% in assay [20].

The record behind these values is ChEMBL document CHEMBL1961873, “Compounds: GSK PKIS; Assays: Nanosyn kinase panel” (2012).
